The values that follow come from PubChem BioAssay (NCATS).

Structures are written as SMILES. Results filed as inconclusive are left out. The source made the active and inactive calls. The call rests on the fitted dose curve; in most records, active means well fitted curve in the direction sought with a large enough effect; inconclusive means small, poorly fitted or top-dose-only effect, or another doubt; inactive means no such curve, though single readings can be large; an effect the other way counts as inactive or inconclusive.

A short description of experiment [1]: S16 Schwann cell viability assay (CellTiter-Glo assay) (AID 624031).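 Further: cellular ATP luminescence as a viability measure; nearly all actives have a fitted effect of over 70% in size.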 In outline:
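Native S16 Schwann cells (rat), serum-containing medium, overnight attachment then 24 h drug exposure at 37 °C/5% CO2. CellTiter-Glo ATP signal; normalized to cell-free and vehicle wells.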

For experiment [2], the system named is 3D7. In words: qHTS profiling for inhibitors of Plasmodium falciparum proliferation (AID 504749). Further: nearly all actives have a fitted effect of over 60% in size. Further: potency means the concentration at half of the fitted maximal effect. Particulars: P. falciparum in erythrocytes, SYBR Green DNA, 72 h; series mostly up to 28.7 µM. Put shortly:
(§1)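 In a 72 h erythrocytic culture (37 C, humidified, 5% CO2) at 2.5% hematocrit and 0.3% starting parasitemia, compounds were tested; SYBR Green I in detergent lysis buffer stained parasite DNA overnight.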

For experiment [3], the system named is CP185. Described as above. Particulars: P. falciparum in erythrocytes, SYBR Green DNA, 72 h; series mostly up to 28.7 µM. Put shortly:
as §1

Experiment [4] deals with CP203. The experiment is described as above. Particulars: P. falciparum in erythrocytes, SYBR Green DNA, 72 h; series mostly up to 28.7 µM. In outline:
as §1

For experiment [5], the system named is CP211. Described as above. The conditions noted are these: P. falciparum in erythrocytes, SYBR Green DNA, 72 h; series mostly up to 28.7 µM. Put shortly: as §1
Experiment [6] relates to CP217. Described as above. Particulars: P. falciparum in erythrocytes, SYBR Green DNA, 72 h; series mostly up to 28.7 µM. Put shortly:
as §1

Experiment [7] deals with CP250. The experiment is described as above. The conditions noted are these: P. falciparum in erythrocytes, SYBR Green DNA, 72 h; series mostly up to 28.7 µM. In outline:
as §1

In experiment [8] the test system is CP252. The description is as above. Particulars: P. falciparum in erythrocytes, SYBR Green DNA, 72 h; series mostly up to 28.7 µM. Put shortly:
as §1

In experiment [9] the test system is CP256. Described as above. Particulars: P. falciparum in erythrocytes, SYBR Green DNA, 72 h; series mostly up to 28.7 µM. Put shortly: as §1
Experiment [10] concerns CP262. The description is as above. The conditions noted are these: P. falciparum in erythrocytes, SYBR Green DNA, 72 h; series mostly up to 28.7 µM. Put shortly:
as §1

Experiment [11] relates to CP265. The experiment is described as above. Particulars: P. falciparum in erythrocytes, SYBR Green DNA, 72 h; series mostly up to 28.7 µM. In outline: as §1
Experiment [12] relates to CP291. The experiment is described as above. Particulars: P. falciparum in erythrocytes, SYBR Green DNA, 72 h; series mostly up to 28.7 µM. Put shortly:
as §1

The subject of experiment [13] is CP305. The description is as above. The conditions noted are these: P. falciparum in erythrocytes, SYBR Green DNA, 72 h; series mostly up to 28.7 µM. In outline: as §1
Experiment [14] relates to CP315. The description is as above. Particulars: P. falciparum in erythrocytes, SYBR Green DNA, 72 h; series mostly up to 28.7 µM. In outline:
as §1

Experiment [15] has as its system CP335. Described as above. Particulars: P. falciparum in erythrocytes, SYBR Green DNA, 72 h; series mostly up to 28.7 µM. In outline:
as §1

Experiment [16] has as its system ECU. Described as above. Particulars: P. falciparum in erythrocytes, SYBR Green DNA, 72 h; series mostly up to 28.7 µM. In outline: as §1
Experiment [17] concerns HB3. The description is as above. Particulars: P. falciparum in erythrocytes, SYBR Green DNA, 72 h; series mostly up to 28.7 µM. In outline: as §1
The subject of experiment [18] is N140. Described as above. The conditions noted are these: P. falciparum in erythrocytes, SYBR Green DNA, 72 h; series mostly up to 28.7 µM. Put shortly: as §1
Experiment [19] has as its system PC15. The experiment is described as above. Particulars: P. falciparum in erythrocytes, SYBR Green DNA, 72 h; series mostly up to 28.7 µM. In outline:
as §1

Experiment [20] deals with TAB113. The description is as above. Particulars: P. falciparum in erythrocytes, SYBR Green DNA, 72 h; series mostly up to 28.7 µM. In outline:
as §1

`COc1ccc2c3c1O[C@H]1[C@@H](O)C=C[C@H]4C(C2)NCCC341` (some centres not stated): the Potency entry in [1], in experiment [2], in experiment [3], in experiment [4], in experiment [5] and in experiment [6] was “inactive” in each case. Further, the Potency entry in experiment [7], in experiment [8], in [9], in experiment [10], in experiment [11] and in experiment [12] was “inactive” in each case. The Potency result in experiment [13], in experiment [14], in experiment [15], in experiment [16], in [17] and in [18] was “inactive” each time. Also, the Potency entry in [19] and in experiment [20] was “inactive” throughout.

On to `CCCN1CCCC2Cc3nc(N)ncc3CC21` (configuration not stated), for which the Potency entry in [1], in experiment [2], in experiment [3], in [4], in experiment [5] and in [6] was “inactive” throughout. Moreover, the Potency result in experiment [7], in experiment [8], in experiment [9], in experiment [10], in experiment [11] and in experiment [12] was “inactive” in each case. Also, the Potency entry in experiment [13], in experiment [14], in experiment [15], in experiment [16], in [17] and in experiment [18] was “inactive” in each case. Also, the Potency result in experiment [19] and in experiment [20] was “inactive” throughout.

As to `CC1(C)S[C@@H]2[C@H](N)C(=O)N2C1C(=O)O` (some centres not stated), the Potency result in experiment [1], in [2], in experiment [3], in experiment [4], in experiment [5] and in experiment [6] was “inactive” in each case. Besides, the Potency result in [7], in [8], in experiment [9], in experiment [10], in experiment [11] and in experiment [12] was “inactive” each time. Moreover, the Potency result in [13], in experiment [14], in experiment [15], in experiment [16], in experiment [17] and in [18] was “inactive” each time. Moreover, the Potency entry in [19] and in experiment [20] was “inactive” each time.

For the compound `Cc1ccc2c(c1)[C@@H]1CN(C)CC[C@H]1N2`, the Potency result in experiment [1], in experiment [2], in [3], in [4], in [5] and in experiment [6] was “inactive” each time. The Potency result in experiment [7], in experiment [8], in experiment [9], in [10], in experiment [11] and in experiment [12] was “inactive” each time. The Potency entry in [13], in [14], in experiment [15], in [16], in experiment [17] and in experiment [18] was “inactive” in each case. The Potency result in [19] and in experiment [20] was “inactive” in each case.

In the case of `C=C1Nc2ccccc2C(=O)N1c1ccccc1C`, the Potency entry in experiment [1], in experiment [2], in experiment [3], in experiment [4], in experiment [5] and in experiment [6] was “inactive” each time. Further, the Potency result in experiment [7], in experiment [8], in experiment [9], in experiment [10], in experiment [11] and in experiment [12] was “inactive” in each case. The Potency result in experiment [13], in experiment [14], in experiment [15], in experiment [16], in [17] and in [18] was “inactive” in each case. The Potency result in experiment [19] and in [20] was “inactive” throughout.

As for `OCC(O)[C@H]1O[C@@H]2O[C@H](C(Cl)(Cl)Cl)O[C@@H]2[C@H]1O` (some centres not stated), the Potency entry in experiment [1], in experiment [2], in [3], in experiment [4], in experiment [5] and in experiment [6] was “inactive” throughout. Also, the Potency entry in experiment [7], in experiment [8], in [9], in experiment [10], in experiment [11] and in experiment [12] was “inactive” each time. Moreover, the Potency result in experiment [13], in experiment [14], in experiment [15], in [16], in experiment [17] and in experiment [18] was “inactive” in each case. The Potency entry in experiment [19] and in experiment [20] was “inactive” in each case.

Take `C=CC[N+]1(C)CCC23c4c5ccc(O)c4O[C@H]2C(=O)CC[C@@]3(O)C1C5` (some centres not stated): the Potency entry in experiment [1], in experiment [2], in [3], in [4], in experiment [5] and in [6] was “inactive” throughout. For the same compound, the Potency entry in experiment [7], in experiment [8], in [9], in experiment [10], in experiment [11] and in experiment [12] was “inactive” each time. Further, the Potency entry in [13], in experiment [14], in experiment [15], in [16], in [17] and in experiment [18] was “inactive” in each case. Also, the Potency entry in [19] and in experiment [20] was “inactive” each time.

In the case of `CC(CO)NC(=O)C1C=C2c3cccc4[nH]cc(c34)CC2N(C)C1` (configuration not stated), the Potency entry in experiment [1], in experiment [2], in experiment [3], in experiment [4], in experiment [5] and in experiment [6] was “inactive” each time. The Potency entry in [7], in experiment [8], in experiment [9], in experiment [10], in experiment [11] and in experiment [12] was “inactive” in each case. For the same compound, the Potency entry in experiment [13], in experiment [14], in experiment [15], in experiment [16], in experiment [17] and in experiment [18] was “inactive” in each case. Besides, the Potency result in experiment [19] and in [20] was “inactive” in each case.

Regarding `COC(C(=O)C(O)C(C)O)C1Cc2cc3cc(OC4CC(OC5CC(O)C(OC)C(C)O5)C(OC(C)=O)C(C)O4)c(C)c(O)c3c(O)c2C(=O)C1OC1CC(OC2CC(OC3CC(C)(O)C(OC(C)=O)C(C)O3)C(O)C(C)O2)C(O)C(C)O1` (configuration not stated), in experiment [1], the Potency result is “inactive”. The Potency in experiment [2] was 0.631 µM (active); in experiment [3] it was 1.26 µM (active); in [4] it was 4.78 µM (active); in [6], 1.78 µM (active); in experiment [7], 2 µM (active); in experiment [8], 2 µM (active). Further, the Potency in [9] is 2.51 µM (active); in experiment [10] it was 3.38 µM (active); in experiment [11], 2.24 µM (active); in experiment [12], 2.13 µM (active); in experiment [13] it was 2.39 µM (active); in experiment [15] it was 0.338 µM (active). The Potency in experiment [16] is 1 µM (active); in experiment [17] it was 0.355 µM (active); in [18], 1 µM (active); in [19], 2.24 µM (active); in experiment [20] it was 0.708 µM (active).

Regarding `C=C1CC2C(CC[C@]3(C)C(=O)CCC23)[C@]2(C)C=CC(=O)C=C12` (some centres not stated), the Potency entry in experiment [1], in experiment [2], in experiment [3], in [4], in [5] and in experiment [6] was “inactive” in each case. For the same compound, the Potency entry in [7], in experiment [8], in experiment [9], in [10], in experiment [11] and in experiment [12] was “inactive” each time. The Potency result in experiment [13], in experiment [14], in experiment [16], in experiment [17], in experiment [18] and in experiment [19] was “inactive” throughout. Moreover, in [20], the Potency result is “inactive”.

Turning to `O=[N+]([O-])OC1CO[C@H]2C(O[N+](=O)[O-])COC12` (some centres not stated), the Potency result in [1], in experiment [2], in experiment [3], in [4], in [5] and in experiment [6] was “inactive” in each case. The Potency entry in experiment [7], in experiment [8], in experiment [9], in [10], in experiment [11] and in experiment [12] was “inactive” in each case. The Potency result in [13], in [14], in experiment [15], in [16], in experiment [17] and in experiment [18] was “inactive” throughout. In addition, the Potency entry in [19] and in experiment [20] was “inactive” in each case.
